# Screens as filed in PubChem.
# This is one part of a sample in which hits are shown more often than they occur.
# CHX counter – Cycloheximide Counterscreen for Small Molecule Inhibitors of Shiga Toxin | max response, % | cell reporter, cycloheximide protein synthesis inhibition counterscreen | hit rate 12% among 300,000; in the data active = max response mostly above about 13%, no sharp cut-off; inactive = mostly below about 14%; note: read at 38.3 µM for the half of the compounds with a filed dose; 0% is about no effect
# LmPK inhibitor – qHTS Assay for Inhibitors of Leishmania Mexicana Pyruvate Kinase (LmPK); Q27686; purified LmPK, Kinase-Glo ATP luminescence, 1 h; Potency, µM (doses to about 57.5 µM), inactives show at the highest dose activity change, negative = inhibition, hits mostly inhibitors; hit rate 0.37% among 290,000; note: potency is the fitted concentration of half-maximal effect; % is set by controls: 0 for no effect and ±100 for the full control effect
#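 Purified LmPK (0.1 nM) with 0.5 mM PEP and 0.1 mM ADP in imidazole buffer pH 7.2 with MgCl2/KCl, 1 h at room temperature. ATP formed was read by luciferase luminescence and normalized to no-enzyme and uninhibited controls.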
# TbPYK inhibitor – qHTS of Trypanosoma Brucei Inhibitors. pyruvate kinase (Trypanosoma brucei), Q57TT1. TbPYK enzyme, Kinase-Glo Plus ATP luminescence, 45 min. Potency, µM (series often up to 76.8 µM), inactives show at the highest dose activity, negative = inhibition, most hits filed as inhibitors. hit rate 0.12% among 410,000; note: potency is the fitted concentration of half-maximal effect; % is set by controls: 0 for no effect and ±100 for the full control effect; nearly all actives have a fitted effect of over 50% in size
#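 Screened from lowest to highest concentration, compounds were pinned into TbPYK/substrate mixtures, and ADP (130 uM final) was added. Plates sat at room temperature for 45 min prior to Kinase-Glo Plus detection by luminescence.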
# Shiga inhibitor – A qHTS for Small Molecule Inhibitors of Shiga Toxin. hit rate 9.2% among 290,000. Vero cells, Shiga toxin protein synthesis inhibition reporter. inhibition, % at 38.7 µM; in the data active = inhibition mostly above about 28%, no sharp cut-off; inactive = mostly below about 43%; note: 0% is about no effect
# RE007 growth inh – qHTS Assay for Inhibitors of the HIV-1 protein Vpr | S. pombe RE007 Vpr strain, BacTiter-Glo ATP luminescence, 24 h | Potency, µM (highest dose often 92.2 µM), without a hit: at the top dose activity change, negative = less growth, hits mostly inhibitors | hit rate 0.21% among 360,000 | AID 651644, 2012; active = well fitted falling curve with a large enough effect; inconclusive = small, poorly fitted or top-dose-only effect; inactive = no such curve, though single readings can be large or run the other way; note: potency is the fitted concentration of half-maximal effect; % is set by controls: 0 for no effect and ±100 for the full control effect; nearly all actives have a fitted effect of over 50% in size
#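 Fission yeast RE007 carrying one integrated HIV-1 vpr copy, seeded at OD 0.01 in PMG+AL medium with 23 nL pinned compound. Grown 24 h at 30 degrees; viability read by BacTiter-Glo luminescence after 5 min.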
# Giardia FBPA inh – qHTS Assay for Inhibitors of Fructose-1,6-bisphosphate Aldolase from Giardia Lamblia. A8B2U2. purified Giardia FBPA. Potency, µM (titrated, usually from 59.6 µM), for the others: at the top dose activity, negative = inhibition, usual class: inhibitors. hit rate 0.71% among 290,000; note: potency is the fitted concentration of half-maximal effect; % is set by controls: 0 for no effect and ±100 for the full control effect; nearly all actives have a fitted effect of over 55% in size
# Target sequence (A8B2U2 whole entry, looked up): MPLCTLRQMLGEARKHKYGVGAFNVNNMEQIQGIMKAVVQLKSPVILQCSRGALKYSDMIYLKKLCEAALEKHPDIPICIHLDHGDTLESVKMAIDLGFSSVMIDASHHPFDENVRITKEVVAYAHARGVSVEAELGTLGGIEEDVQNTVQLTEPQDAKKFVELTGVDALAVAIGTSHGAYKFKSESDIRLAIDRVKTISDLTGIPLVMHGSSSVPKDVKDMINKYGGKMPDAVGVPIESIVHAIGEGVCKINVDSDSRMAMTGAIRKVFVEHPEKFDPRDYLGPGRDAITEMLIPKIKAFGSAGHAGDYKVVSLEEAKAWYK
#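 Giardia FBPA (40 nM reagent) was preincubated 10 min at RT with compound (up to 57.5 uM final), then substrate plus GAPDH/TPI/NAD/arsenate coupling system with diaphorase/resazurin was added; resorufin fluorescence (525/598 nm) was read after 20 min.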
# The depositor's hits bear a star; ? = inconclusive; . = no result given; + = active, no number; ! = not confirmed by another sample; [ ] = another dose, or the depositor's remark. Unless noted, calls come from the whole dose curve; as a rule, active = well fitted curve in the direction sought with a large enough effect; inconclusive = small, poorly fitted or top-dose-only effect, or another doubt; inactive = no such curve, though single readings can be large; an effect the other way counts as inactive or inconclusive.
SMILES,CHX counter,LmPK inhibitor,TbPYK inhibitor,Shiga inhibitor,RE007 growth inh,Giardia FBPA inh
CC(C)[C@H](NC(=O)N1CC(=O)Nc2ccccc21)C(=O)N1CCC[C@@H]1C(=O)O,12,-12%,-8%,9,11%,-16%
CCOc1ccc(NC(=O)c2cccc(N3CCCS3(=O)=O)c2)cc1,.,.,-1%,.,.,.
C=CC[C@H](CC(=O)NCCO)C(=O)N[C@H](COC(=O)[C@@H](CC=C)Cc1ccc(F)cc1)C(C)(C)C,.,.,2%,.,-12%,.
O=C1c2cccc3c(O)ccc(c23)C(=O)N1c1ccc(Cl)cc1,105*,-1%,-6%,+,34%,?
CCS(=O)(=O)N1Cc2ccccc2CC1C(=O)Nc1cccc(OC)c1 (configuration not stated),24*,-1%,-3%,124*,13%,23%
CS(=O)(=O)CCCCN=C=S,.,.,.,.,.,-10%
COc1ccccc1NC(=O)/C=C\c1ccco1,41*,-3%,-20%,68*,-8%,0%
CC(=O)c1sc(NC(=O)c2ccccc2)nc1-c1ccccc1,57*,-9%,-2%,96*,?,-23%
O=C(OCc1ccccc1)[C@@H]1COC(c2ccc(Br)cc2)=N1,38*,.,.,+,.,-1%[89.2 µM]
OC(c1nc2ccccc2[nH]1)C(O)c1nc2ccccc2[nH]1 (configuration not stated),21*,0%,3%,.,16%,1%
COc1ccc(-n2nc(C(=O)NCC(=O)N3CCN(c4ccccc4)CC3)c3ccccc3c2=O)cc1OC,22*,5%,-1%,43*,8%,-1%
Nc1ccc(N)cc1,35*,.,8%,95*,.,?
OC[C@H]1NC[C@H](O)[C@@H](O)[C@H]1O,.,.,.,.,.,6%
O=C1c2ccccc2C(=O)N1CC(O)COc1ccc(Cl)cc1 (configuration not stated),18*,-1%,9%,31,-6%,-1%
Cc1ccc(OCCCSc2ncccn2)cc1C,44*,2%,2%,74*,-16%,-1%
O=C(O)c1ccc(N=NN2CCCCCC2)cc1,42*,-2%,-6%,74*,18%,14%
Cc1ccc(C(=O)C(C(=O)/C=C/c2ccccc2)=C2SCCCS2)cc1,20*,5%,-17%,40,4%,1%
Cc1cc2c(C)nc(N/N=C/c3ccc([N+](=O)[O-])cc3)nc2o1,-6,0%,-5%,-6,-21%,0%
Cc1nc(Br)c(Br)c(C)c1Br,-1,-1%,2%,18,.,2%
COc1ccc(/C=C2/C(=O)N(Cc3ccccc3)N=C2C)cc1,2,-1%,1%,-4,-10%,-4%
O=C1c2ccccc2C(=O)C1c1ccc(F)cc1,.,.,-3%,.,.,.
CC(/C=C/c1ccc(N(C)C)cc1)=N\N=C(/N)SC1CC(=O)N(c2ccc(C(=O)O)cc2)C1=O (configuration not stated),45*,6%,-3%,70*,0%,-3%
Clc1ccc(OCc2nc(-c3ccccn3)no2)c(Br)c1,42*,-15%,-3%,66*,-8%,-2%
O=c1c(Br)c(N2CCCCC2)cnn1-c1ccccc1,21*,-2%,-15%,116*,-11%,0%
O=C(CSc1nnc2scc(-c3ccccc3)n12)Nc1ccc(Cl)cc1,.,.,-5%,.,.,.
SMILES,CHX counter,LmPK inhibitor,TbPYK inhibitor,Shiga inhibitor,RE007 growth inh,Giardia FBPA inh
CCCCCCC(=O)c1c(C)[nH]c(C(=O)OCC)c1C,30*,-8%,12%,81*,-12%,-6%
O=C(COc1ccccc1)NNC(=O)c1cc2ccccc2o1,-2,3%,-4%,2,-20%,-1%
COc1ccc(/C=C2/SC(=O)N(CCNC(=O)CC(NC(C)=O)c3ccccc3)C2=O)cc1 (configuration not stated),21*,-4%,-8%,29,-13%,2%
Nc1nc(-c2ccccn2)nc(N)c1Cc1ccccc1F,38*,-9%,-4%,78*,-23%,0%
COc1ccc(OC)c(C=C2CCc3ccccc3C2=O)c1,.,.,-8%,.,-5%,.
O=C(Nc1cccc(C(=O)N2CCCCC2)c1)c1ccccc1Br,-1,-3%,5%,2,37%,.
CCc1c(CN2CCN(c3ccccc3F)CC2)csc1C,.,.,0%,.,.,.
Cc1cc(-c2nc3cccnc3s2)ccc1NS(=O)(=O)c1cccs1,48*,-16%,-1%,138*,7%,16%
CCOC(=O)C1(CCCc2ccccc2)CCN(C(=O)CCc2cnccn2)CC1,12,9%,-11%,10,-11%,-2%
CCOC(=O)c1c(CN2CCNCC2)nc2ccc(Cl)cc2c1-c1ccccc1,.,.,-9%,.,-10%,.
CCOC(=O)c1sc(NC(=O)c2cc3nc(-c4ccccc4)cc(C(F)(F)F)n3n2)c(C(=O)OCC)c1C,.,.,2%,.,.,.
O=C(NCCCN1CCOCC1)c1cc2c(s1)CCCC2,10,1%,-7%,49,-6%,-27%
Nc1ccn([C@@H]2O[C@H](CNCc3ccc(Oc4cc(-n5cccn5)ncn4)cc3)[C@@H](O)[C@H]2O)c(=O)n1,.,.,-2%,.,-21%,.
Cc1ccc2cc(CCNC(=O)c3ccco3)c(=O)[nH]c2c1,31*,-2%,2%,63*,9%,5%
O=S(=O)(Nc1ccc(-c2nc3cccnc3s2)cc1)c1cccs1,28*,-2%,-10%,36,0%,-1%
Fc1cccc2sc(Nc3nc4ccccc4s3)nc12,56*,-3%,-6%,69*,.,16%
Cc1ccc(NC2CCCN(C(=O)CSc3ccncc3)C2)cc1C (configuration not stated),-2,0%,4%,-18,-1%,.
C#CCOCCOCCOCCNc1nc(N2CCN(C(=O)Cn3cc(CCCN=C(N)N)nn3)CC2)nc(N2CCN(C(=O)[C@H]([C@@H](C)CC)n3cc(CCCN=C(N)N)nn3)CC2)n1,-5,6%,.,-14,.,26%
S=C(c1ccc(-c2cccc(Cl)c2)o1)N1CCCCC1,49*,-9%,-17%,55*,-11%,1%
COc1ccc(C(=O)NC(=S)SCC(=O)O)cc1,15*,-5%,-19%,26*,14%,?
CN1CCN(CC(=O)Nc2nc3ccccc3s2)CC1,18*,-1%,10%,26,-6%,?
CC1(C)SC(=Nc2ccccc2)N(S(=O)(=O)c2ccccc2)C1=O,-4,3%,-9%,7,17%,5%
CC(NC(=O)Nc1ccc(Cl)c(Cl)c1)C(c1ccccc1)N1CCOCC1 (configuration not stated),2,-1%,1%,-13,-3%,-15%
